Screening results: PubChem, Broad Institute
Sampled rows, rich in hits. Any-hit rate of the full collection: about 3.7%.
rRNA inh HTS = inhibitors of bacterial rRNA selective over humanized ribosomes | GFP signal change (wild-type ribosome), % (concentration not given with the values) | E. coli WT GFP vs humanized-ribosome RFP mutants, fluorescence, 24 h; hits give low values; DMSO median 0, no signal -100 | hit rate 1.6% among 350,000 | AID 720706;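 active means significant combined selectivity score with lowered wild-type GFP, culture density cut under 30%, mutant RFP and density less affected; inactive means any of these conditions unmet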
MITF TRPM1 HTS = activators of MITF-driven TRPM1 promoter activity in SK-MEL-5 cells; SK-MEL-5 TRPM1-promoter luciferase, 24 h; % of positive control, neutral wells = 0; activation, % at 12.5 µM; hit rate 0.75% among 300,000; AID 588334;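 active means mean activation of at least 80% with every replicate also reaching 80%; inconclusive means mean reaches 80% but some replicate falls short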;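 further: 0% = neutral control wells and 100% = parthenolide positive control wells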
esBAF inh = inhibitors of esBAF chromatin remodeling in mouse ES cells; Bmi1-luciferase knock-in reporter, 24 h; 100% = twice the neutral-well signal; hit rate 2% among 350,000; AID 602393; reporter increase, % at 12.5 µM; in the data active means activation above about 40%; inconclusive means no clear call, values can overlap the other calls;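 further: 0% = median of the plate's neutral control wells and 100% = double that signal; a rise in the Bmi1 reporter signal indicates esBAF inhibition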
Wnt act = Wnt/beta-catenin pathway activation; Wnt/beta-catenin reporter cell assay, activator, plate reader; activation, % at 9.35 µM; hit rate 1.2% among 300,000; in the data active means activation above about 30%, passing the limit was not always enough; inconclusive means no clear call, values can overlap the other calls;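 further: 0% = neutral control wells and 100% = positive control wells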
MLL AF4-AF9 inh = inhibitors of human MLL-AF4/AF9 interaction | AlphaScreen, biotin-AF4 peptide binding to FLAG-AF9 | hit rate 0.47% among 350,000 | inhibition, % at 10 µM | P42568 | AID 651704;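 active means every replicate reaching a set inhibition limit, whatever the replicate mean, cut at about 25% in these data; inconclusive means mean inhibition reaches that limit but some replicates miss it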;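 further: 0% = plate neutral control median and 100% = total signal loss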
Target sequence (P42568 whole entry, looked up): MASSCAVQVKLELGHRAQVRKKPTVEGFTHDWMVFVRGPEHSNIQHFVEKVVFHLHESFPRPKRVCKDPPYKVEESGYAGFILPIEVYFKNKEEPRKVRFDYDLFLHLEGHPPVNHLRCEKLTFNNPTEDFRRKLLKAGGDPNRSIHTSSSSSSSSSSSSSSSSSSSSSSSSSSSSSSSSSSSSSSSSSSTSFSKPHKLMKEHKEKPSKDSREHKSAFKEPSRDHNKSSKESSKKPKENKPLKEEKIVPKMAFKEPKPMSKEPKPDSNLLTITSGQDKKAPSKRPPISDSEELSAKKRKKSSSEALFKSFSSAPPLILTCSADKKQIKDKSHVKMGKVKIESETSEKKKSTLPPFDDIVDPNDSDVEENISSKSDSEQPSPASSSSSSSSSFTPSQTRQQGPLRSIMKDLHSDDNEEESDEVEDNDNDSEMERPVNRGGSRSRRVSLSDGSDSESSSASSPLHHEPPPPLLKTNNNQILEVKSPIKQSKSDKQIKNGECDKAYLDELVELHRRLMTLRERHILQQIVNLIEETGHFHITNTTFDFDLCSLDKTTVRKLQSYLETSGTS
The depositor's hits bear a star; u = inconclusive; x = no result given; ! = not confirmed by another sample.

SMILES	rRNA inh HTS	MITF TRPM1 HTS	esBAF inh	Wnt act	MLL AF4-AF9 inh
Clc1ccc2nc(-c3ccccc3)c(CN3CCOCC3)n2c1	x	6	x	x	x
COc1ccc(/C=C/C(=O)Nc2ccc(C(C)=O)cc2)cc1S(=O)(=O)N1CCOCC1	11	x	-5	-1	-3
COc1ccc(/C=C/C(=O)Nc2ccccc2C)cc1S(=O)(=O)N1CCOCC1	-12	19	47*	-1	0
Cc1ncc(/C=C2\C(=O)Nc3ccccc32)[nH]1	-19*	x	x	1	1
COc1cccc(Nc2ncnc3sc(C)cc23)c1	-21	55	66*	10	1
COc1ccc(C(=O)NCc2ccc(N3CCN(C)CC3)cc2)cc1	8	-4	0	-1	-1
COc1ccc(C(=O)NCc2nnc(SCC(=O)NO)n2Cc2ccccc2)cc1	14	-20	x	7	26*
CC1(C)C[C@H](O)[C@]2(CO)CC[C@]3(C)C(=CCC4[C@@]5(C)CC[C@H](O)C(C)(C)C5CC[C@]43C)[C@@H]2C1 (stereo partly drawn)	x	x	5	1	-4
O=C(Nc1ccc2c(c1)OCCO2)c1cccc(S(=O)(=O)N2CCOCC2)c1	x	55	u	45*	x
Cc1c(C(=O)NCc2ccc(F)cc2)sc(=O)n1Cc1ccc(Cl)c(Cl)c1	-15	x	15	-4	-2
COc1ccc2oc(C(=O)Nc3nccs3)c(C)c2c1	2	73	32	50*	-15
CC(C)CC1OC(C)CC2=C1C(=O)OC(C)(C)O2 (stereo not drawn)	28	x	x	3	0
Cc1nn2c3c(cnc2c1-c1ccccc1)C(=O)CCC3	x	41	u	8	x
CN(C)c1ccc(/C=N/NC(=O)CNC(=O)c2ccncc2)cc1	3	3	-7	1	-3
COc1ccccc1N1CCN(Cc2cc3c(cc2Br)OCCO3)CC1	-9	-7	-2	-6	4
O=C(O)C(F)=C1c2ccccc2-c2ccccc21	-30*	x	x	6	-3
Nc1nc2cc3c(cc2cc1C(=O)NCCc1c[nH]c2ccccc12)OCO3	-25*	x	x	-4	x
O=S(=O)(O)c1cc(O)c(N=Nc2ccc(O)cc2O)c2ccccc12	-45	-37	-24	-5	34*
Cc1cc(NCCN2CCOCC2)c2ccc3ccccc3c2n1	6	20	x	57*	1
Cc1ccc(NC(=O)n2ncc3c(C)cccc32)cc1F	6	18	x	18	-5
O=C(Nc1ccccc1N1CCOCC1)c1ccc2ccccc2n1	x	x	59*	40*	x
CCOc1cc(/C=C/C(=O)Nc2ccc(C(=O)NCCN(CC)CC)cc2)ccc1OCC(C)C	-52	-82	x	-1	31*
Cc1ccc(/C(N)=N/OC(=O)Cc2ccccc2)cc1	x	68	x	-3	1
COCCNC(=O)C[C@@H]1C[C@H]2c3cc(NS(C)(=O)=O)ccc3O[C@H]2[C@@H](CO)O1	2	x	-3	x	-2
NC(=O)C1CCN(c2nc(-c3ccccc3C(F)(F)F)cs2)CC1	x	75	68*	14	x
SMILES	rRNA inh HTS	MITF TRPM1 HTS	esBAF inh	Wnt act	MLL AF4-AF9 inh
O=[N+]([O-])c1ccc(Sc2n[nH]c(-c3ccccc3)n2)nc1	x	x	51*	12	x
CCc1ccc(NC(=O)Nc2ccon2)cc1	2	59	44*	17	1
Cc1cc(C(=O)O)ccc1-n1c(C)cc(/C=C2\SC(=O)NC2=O)c1C	-7	x	2	9	-6
Clc1cccc(CSc2ncnc3c2ncn3C2CCCCO2)c1 (stereo not drawn)	-35	75	76*	8	-1
CC(=O)c1cccc(S(=O)(=O)NCCCN2CCOCC2)c1	11	-7	-1	-2	-1
O=C(N/N=C1\CCCc2ccccc21)c1ccccc1Cl	3	65	x	5	2
COc1ccc(C(=O)c2ccc(Br)cc2)cc1	x	52	55*	-5	x
COc1cc(CNCc2ccccn2)ccc1OCc1ccc(Cl)c(Cl)c1	-56	105*	36	25	19
COc1cc(/C=N/NC(=O)CC2(C)OCCCO2)ccc1OCc1ccccc1	x	-1	42*	x	x
COc1ccc(NC(=O)CN(C)C(=O)c2c(C)nn(Cc3ccccc3)c2C)cc1	3	-7	x	-2	2
COc1ccccc1CNC(=O)C[C@@H]1CC[C@@H]2[C@H](COc3ccc(NC(=O)Nc4ccc(F)c(F)c4)cc3C(=O)N2C)O1	-9	x	-3	x	-1
COc1ccc2[nH]c(CN3CCN(CC=C(C)C)C(CCO)C3)c(C)c2c1 (stereo not drawn)	24	7	-2	1	6
CCOC(=O)c1cnc(SCC(=O)c2ccc(Cl)cc2)nc1N	x	x	5	1	x
O=C(Cc1ccc2c(c1)OCCO2)c1c(O)cc(O)cc1O	-4	39	55*	8	-6
O=C(CCCOc1ccc(Cl)cc1Cl)Nc1ccc(O)cc1C(=O)O	3	9	x	3	-6
O=C(Nc1ccc(NC(=O)c2cccs2)cn1)c1ccccc1	x	u	x	44*	-1
Cc1cc(/C=C2\NC(=S)N(C)C2=O)ccc1N1CCCC1	x	50	65*	53*	6
C[C@@]12C(=O)N(c3cccc(Cl)c3)C(=O)N1[C@@H]1c3ccccc3OC[C@@H]1[C@H]2c1ccccc1	12	-8	-11	3	43*
CC(=O)c1c(C)nc2ccc(C)cc2c1-c1ccccc1	-36*	-8	-7	-2	-1
COc1cc2oc3ccc(C#Cc4ccc(N)cc4)cc3c(=O)c2cc1OC	-15	8	28	2	-2
Cc1ccc(-c2cc(C(=O)NC3CCCCC3)no2)cc1	10	114*	37	9	2
CCOCc1cnc(C)nc1NCC(=O)c1c(C)[nH]c2cc(C)ccc12	5	-11	12	x	x
CCc1ccccc1Nc1nc(N)nc(CSCC(=O)Nc2ccc(C)c(C)c2)n1	-28	-8	x	57*	-1
Oc1ccc2ccccc2c1N=Nc1ccccc1F	13	-14	20	5	10
O=C(Cc1ccccc1F)Nc1ccc2c(c1)CCC2	3	129*	72*	17	-1
Cc1cc(C(=O)CSc2nncs2)c(C)n1-c1ccc2c(c1)OCO2	x	71	80*	x	x
O=c1oc(=S)oc2c1[C@H](c1ccc(Cl)cc1)O[C@H](C1CCCC1)C2	-10	x	x	-3	-9
CCN(C(=O)c1ccc2c(Cl)c3c(nc2c1)CCC3)c1ccc(C)c(C)c1	2	-2	-4	-3	5
O=C(/C=C/c1ccc(Br)o1)Nc1nccs1	9	52	x	43*	-1
Cc1ccc(/C=c2\sc3n(c2=O)CN(c2ccc(Br)cc2)CN=3)o1	x	3	0	3	x
